Structures are written as SMILES. This is part of a sample that, as a whole, favours compounds with a hit. Of some 83,000 tested, about 20% had one in any assay.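 For each line, cells grew in 96-well plates with the test compound present at a single concentration for 48 hours.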 A number with no mark means an inactive call. Activity calls are given as the source filed them. How the source made its calls: active means growth percent below 10; inactive means the rest.

Among the test systems are SR leukemia; RPMI-8226 leukemia; OVCAR-8 ovarian; OVCAR-5 ovarian; OVCAR-4 ovarian; SK-OV-3 ovarian; IGROV1 ovarian; OVCAR-3 ovarian; HS 578T breast; NCI/ADR-RES ovarian; T-47D breast; BT-549 breast; MDA-MB-435 melanoma; SW-620 colon; MCF7 breast; HCT-116 colon; HCC-2998 colon; KM12 colon.
What all share (experiment): NCI-60 one-dose screen, 48 h (100 = growth as untreated, 0 = no growth, -100 = all killed)
Conditions in all cases: 10 µM unless noted

Regarding `N#C/C(=C\c1ccc(-c2cccc(Cl)c2)o1)C(=O)Nc1ncc(Cc2ccc(Cl)cc2)s1`, the growth in the test with SR leukemia is 29.9%; with RPMI-8226 leukemia, 81.1%; in the test with OVCAR-8 ovarian, 40.4%; with OVCAR-5 ovarian it was 47.1%; in the test on OVCAR-4 ovarian, -45.5% (active); in the test on SK-OV-3 ovarian, 78%. Besides, the growth was 30.5% with IGROV1 ovarian; 11.3% in the test with OVCAR-3 ovarian; 24.4% in the test on HS 578T breast; 54.6% in the test on NCI/ADR-RES ovarian; 20.7% with T-47D breast; 72.9% in the test on BT-549 breast. The growth was 56.5% in the test with MDA-MB-435 melanoma; 62.5% in the test with SW-620 colon; 54.4% in the test with MCF7 breast; 41.9% with HCT-116 colon; 94.3% with HCC-2998 colon; 48.6% in the test with KM12 colon.

As for `COc1ccc(C=Nc2c(C(=O)Nc3cccc(Cl)c3C)sc3nc(C)c(C(=O)/C=C/c4ccc(OC)cc4)cc23)cc1`, the growth with SR leukemia was 30.8%; with RPMI-8226 leukemia, 14.9%; with OVCAR-8 ovarian it was 21%; in the test on OVCAR-5 ovarian, 31.3%; in the test on OVCAR-4 ovarian it was 58.2%; in the test with SK-OV-3 ovarian it was 40.9%. For the same compound, the growth in the test on IGROV1 ovarian was 38.3%; with OVCAR-3 ovarian, 4.94% (active); in the test on HS 578T breast, -1.89% (active); in the test on NCI/ADR-RES ovarian it was 10.9%; in the test on T-47D breast, 24.3%; in the test with BT-549 breast, 40%. For the same compound, the growth with MDA-MB-435 melanoma is -65.8% (active); with SW-620 colon it was 12.4%; in the test with MCF7 breast, 11.8%; with HCT-116 colon, 23%; with HCC-2998 colon it was 57.6%; in the test on KM12 colon, 12.4%.

For the compound `CC(C)n1c2ccc(Br)cc2c2c3c(c4c5ccccc5ccc4c21)C(=O)NC3=O`, the growth with SR leukemia is 61.6%; with RPMI-8226 leukemia, 91.6%; in the test with OVCAR-8 ovarian, 100%; in the test with OVCAR-5 ovarian it was 87.7%; in the test on OVCAR-4 ovarian it was 94.2%; in the test with SK-OV-3 ovarian it was 105%. Moreover, the growth was 84.8% in the test with IGROV1 ovarian; 94.2% with OVCAR-3 ovarian; 108% in the test on HS 578T breast; 93.2% in the test on NCI/ADR-RES ovarian; 63.3% with T-47D breast; 95.9% in the test with BT-549 breast. The growth with MDA-MB-435 melanoma is 92.4%; in the test with SW-620 colon it was 101%; with MCF7 breast, 86.2%; with HCT-116 colon it was 85.2%; with HCC-2998 colon, 103%; in the test with KM12 colon, 52.7%.

With `Cc1nc2sc(C(=O)Nc3cccc(Cl)c3C)c(N)c2cc1C(=O)/C=C/c1ccccc1`, the growth in the test on SR leukemia is 14.2%; in the test on RPMI-8226 leukemia, -37.2% (active); in the test with OVCAR-8 ovarian, -12.5% (active); in the test on OVCAR-5 ovarian, 8.98% (active); with OVCAR-4 ovarian, 35.5%; with SK-OV-3 ovarian, 28.8%. Further, the growth was -11.8% (active) in the test on IGROV1 ovarian; -76.6% (active) in the test on OVCAR-3 ovarian; 6.35% (active) with HS 578T breast; -4.7% (active) in the test with NCI/ADR-RES ovarian; 21.2% with T-47D breast; -35.7% (active) in the test on BT-549 breast. The growth is -26.3% (active) with MDA-MB-435 melanoma; -21.8% (active) in the test on SW-620 colon; 3% (active) in the test on MCF7 breast; -35.6% (active) in the test on HCT-116 colon; -83.2% (active) with HCC-2998 colon; -16.7% (active) with KM12 colon.

As to `CN1C(=O)N2CN3CCCN(C3)CN3C(=S)NC1C23` (centres undefined), the growth in the test with SR leukemia was 97.4%; with RPMI-8226 leukemia, 93.6%; in the test on OVCAR-8 ovarian, 101%; in the test with OVCAR-5 ovarian, 109%; with OVCAR-4 ovarian, 102%; in the test with SK-OV-3 ovarian, 93.3%. The growth with IGROV1 ovarian was 104%; with OVCAR-3 ovarian, 107%; in the test on HS 578T breast it was 101%; in the test on NCI/ADR-RES ovarian, 109%; with T-47D breast, 105%; in the test on BT-549 breast, 117%. For the same compound, the growth in the test with MDA-MB-435 melanoma was 106%; in the test with SW-620 colon, 101%; in the test on MCF7 breast it was 95.4%; in the test with HCT-116 colon it was 106%; in the test with HCC-2998 colon, 103%; in the test on KM12 colon, 104%.

For `Ic1ccc(Nc2nc3nonc3nc2Nc2ccc(I)cc2)cc1`, the growth in the test on SR leukemia was -12.6% (active); in the test with RPMI-8226 leukemia, -36.6% (active); with OVCAR-8 ovarian it was 6.55% (active); with OVCAR-5 ovarian, 34%; with OVCAR-4 ovarian, 19.3%; with SK-OV-3 ovarian, -19.9% (active). The growth in the test on IGROV1 ovarian is 28.5%; with OVCAR-3 ovarian it was 9.01% (active); in the test with HS 578T breast, 19.2%; in the test with NCI/ADR-RES ovarian it was 3.09% (active); in the test with T-47D breast, -9.49% (active); in the test with BT-549 breast, -21.7% (active). The growth in the test on MDA-MB-435 melanoma is 6.04% (active); in the test on SW-620 colon it was 13.8%; in the test on MCF7 breast it was 3.42% (active); with HCT-116 colon, 0.308% (active); in the test with HCC-2998 colon, 8.32% (active); in the test with KM12 colon, 7.87% (active).

With `O=C(NC1CCC(Br)CC1)C1CCCC(S(=O)(=O)NC2CCCCC2)C1` (centres undefined), the growth was 21.1% [25 µM] in the test on SR leukemia; 2.82% [25 µM] (active) in the test on RPMI-8226 leukemia; 7.56% [25 µM] (active) with OVCAR-8 ovarian; 39.2% [25 µM] in the test with OVCAR-5 ovarian; 4.59% [25 µM] (active) in the test on OVCAR-4 ovarian; 1.87% [25 µM] (active) in the test with SK-OV-3 ovarian. Moreover, the growth in the test with IGROV1 ovarian was 27.4% [25 µM]; in the test on OVCAR-3 ovarian, 14.3% [25 µM]; with HS 578T breast it was 46.1% [25 µM]; with NCI/ADR-RES ovarian it was 3.69% [25 µM] (active); in the test on T-47D breast, -9.71% [25 µM] (active); with BT-549 breast it was 21.6% [25 µM]. Moreover, the growth with MDA-MB-435 melanoma is 14.4% [25 µM]; in the test with SW-620 colon, 31.2% [25 µM]; with MCF7 breast, 6.38% [25 µM] (active); in the test with HCT-116 colon it was 17% [25 µM]; with HCC-2998 colon it was 24.6% [25 µM]; with KM12 colon, 16.9% [25 µM].

Regarding `COc1cc(C=C2C(=O)NC(=S)NC2=O)cc(CN2CCCC2)c1O`, the growth in the test with SR leukemia is 107%; with RPMI-8226 leukemia, 106%; with OVCAR-8 ovarian, 108%; with OVCAR-5 ovarian, 106%; with OVCAR-4 ovarian, 119%; in the test with SK-OV-3 ovarian, 94.4%. Further, the growth is 106% in the test on IGROV1 ovarian; 111% in the test with OVCAR-3 ovarian; 106% in the test with HS 578T breast; 108% in the test with NCI/ADR-RES ovarian; 110% in the test with T-47D breast; 114% with BT-549 breast. For the same compound, the growth is 100% in the test with MDA-MB-435 melanoma; 108% with SW-620 colon; 96.1% with MCF7 breast; 113% with HCT-116 colon; 110% in the test with HCC-2998 colon; 110% in the test with KM12 colon.
